A word on the AC50: it is the concentration giving half of the maximal activity seen.

Activity calls are given as the source filed them. The calls were made as follows: active = hit-call score of the fitted dose curve at least 0.9, where 1 is the maximum; inactive = score below 0.9.

Read-out in this assay: Pyruvate Dehydrogenase Kinase 4 (PDK4), PDK4 (gene 5166)
The experiment in a line: LTEA_HepaRG_PDK4: Life Technologies and Expression Analysis (LTEA) Assay for Pyruvate Dehydrogenase Kinase 4 (PDK4) using HepaRG (AID 2283525). The following applies: mRNA level, 48 h; actives raise or lower the signal. As for the experimental part:
LTEA_HepaRG is a cell based, multiplexed-readout assay that uses HepaRG, a human liver cell line, with measurements taken at 48 hours after chemical dosing on a 96-well plate.LTEA_HepaRG_PDK4 is one of 102 assay component(s) measured in the LTEA HepaRG cell culture assay. It is a marker of Diseases associated with PDK4 including Platelet Glycoprotein Iv Deficiency and Diabetes Mellitus, Noninsulin-Dependent.Data from the assay component LTEA_HepaRG_PDK4 was analyzed into 1 endpoint. This assay endpoint, LTEA_HepaRG_PDK4, was analyzed with bidirectional fitting relative to DMSO as the negative control and baseline of activity. Using a type of inducible reporter, measures of mRNA induction for gain or loss-of-signal activity can be used to understand regulation of transcription factor activity. To generalize the intended target to other relatable targets, this assay endpoint is annotated to the kinase intended target family, where the subfamily is serine/threonine kinase.
A total of 1060 chemcials from the ToxCast library were tested in eight-point concentration-response experiments. Cell culture and cytotoxicity assays were conducted at Thermo Fisher Scientific's Custom Services facility (Madison, WI). A single lot of human HepaRG cells (Thermo Fisher Scientific, Frederick, MD) was used for the cell culture experiments. 96-well format collagen type I coated plates of human HepaRG cells were prepared using established methods. Briefly, cryopreserved HepaRG cells were thawed, plated at a density of approximately 100,000 cells/well in HepaRG Thaw, Plate, and General Purpose media (HPRG770, Thermo Fisher Scientific), and incubated for 48 hours. 0.5% DMSO was selected as vehicle control to balance the requisite need of DMSO in HepaRG cultures to maintain differentiation (for example, baseline metabolism, proportions of hepatocytes vs. cholangiocytes), while enabling further hepatic receptor pathway activation (for example, PXR and CAR) in response to chemical exposure. 48 hours after plating, the culture medium was replaced with HepaRG Serum-Free Incudtion Media. Cells were exposed to each test chemical in duplicate and maintained in CO2 incubators for another 48 hours. Chemical plates were thawed to room temperature and 200x concentrations of treatment groups were prepared. 8-point conentration-reponse curves were made with the highest exposure at 100 uM, followed by half-log dilutions, all in 0.5% DMSO. Each test plate contained variouse controls, induction positive controls (1mM phenobarbital), cytotoxicity positive controls ([…] aflatoxin B1), vehicle controls (0.5% DMSO), and total lysis controls (0.5% DMSO). Cell morphology images were taken using an Essen IncuCyte FLR automated microscope, with six 96-well plates imaged in about 24 minutes. Images were captured and exported and JPEG files. Spent culture media was transfered to black-well plates for the LDH assay, and remaining media was sorted at -80 C for later use. Cells were treated with RLT buffer and frozen until shipped for gene expression analysis. Total RNA was isolated from the cell suspension in 75 uL of Buffer RLT (Qiagen, Germantown, MD 20874) by Quintiles/Expression Analysis (Durham, NC) using a custom isolation procedure. Total RNA from each plate well was transferred to a preamplification plate. Fluidigm's 96.96 Dynamic ArrayTM (Fluidigm, Amsterdam, the Netherlands) technology was used for gene expression analyses by quantitative reverse transcription polymerase chain reaction (qRT-PCR, performed by Quintiles/Expression Analysis, Durham, NC)89. Standard TaqManTM Assays (Applied Biosystems/ThermoFisher Scientific, Foster City, CA) were used to assess the expression of 93 genes selected based on their selectivity and sensitivity to important hepatic receptors known to be modulated by environmental chemicals; importance in human hepatocyte functionality; and hepatotoxicity. […]
As for `CN(C)CCO`, the compound was classed as inactive. Regarding `ClC1=C(Cl)[C@]2(Cl)[C@@H]3[C@H]4C[C@H]([C@@H]5O[C@H]45)[C@@H]3[C@@]1(Cl)C2(Cl)Cl`, the outcome was inactive. Take `CC#Cc1cc(C)nc(Nc2ccccc2)n1`: the AC50 was 19.2 µM (active). As for `C=CC(N)=O`, the outcome was inactive. On to `c1cc2ccc3cccc4ccc(c1)c2c34`, for which the compound was called inactive. On to `Nc1ccc(-c2ccc(N)cc2)cc1`, for which the call was inactive. For `ClC1=C(Cl)[C@]2(Cl)[C@@H]3[C@@H](Cl)[C@H]4O[C@H]4[C@@H]3C1(Cl)C2(Cl)Cl`, the outcome was inactive. Still for that read-out and setting: in the case of `Clc1ccc(C(c2ccccc2Cl)C(Cl)(Cl)Cl)cc1` (stereo not given) it was “inactive”. Same read-out and setting: in the case of `Cc1cccc([N+](=O)[O-])c1` it was “inactive”.

On to `O=C(O)C(F)(F)C(F)(F)C(F)(F)C(F)(F)C(F)(F)C(F)(F)C(F)(F)C(F)(F)C(F)(F)F`, for which the AC50 was 25.7 µM (active). On to `CCC(C)(c1ccc(O)cc1)c1ccc(O)cc1`, for which the call was inactive. With `Cc1cc2c3c(c1)C(c1ccccc1)=N[C@@H](NC(=O)c1ccncc1)C(=O)N3CC2`, the concentration at half-maximal activity (AC50) was 50 µM (active). `O=C(NC(=O)c1c(F)cccc1F)Nc1cc(Cl)c(OC(F)(F)C(F)F)c(Cl)c1`: the outcome was inactive. The same measure, in the same setting: the value for `CO/C=C(/C(=O)OC)c1ccccc1COc1cccc(C(F)(F)F)n1` was “inactive”. Still for that read-out and setting: in the case of `CCC(=O)O[C@H]1CC[C@H]2[C@@H]3CCC4=CC(=O)CC[C@]4(C)[C@H]3CC[C@]12C` it was “inactive”; in that of `Cc1ccccc1O`, “inactive”.

Consider `Cc1cc(-c2ccc(N)c(C)c2)ccc1N`, for which the AC50 is 9.92 µM (active). `CN(C)c1nc(=O)n(C2CCCCC2)c(=O)n1C`: the outcome was inactive. The same measure, in the same setting: the value for `CCCCCCOC(=O)c1ccccc1C(=O)OCCCCCC` was “inactive”. Take `CCOC(=O)C(O)(c1ccc(Cl)cc1)c1ccc(Cl)cc1`: the AC50 is 36.2 µM (active). Same read-out and setting: in the case of `ClC1=C(Cl)[C@]2(Cl)[C@@H]3[C@@H]4C[C@@H]([C@H]5O[C@@H]45)[C@@H]3[C@@]1(Cl)C2(Cl)Cl` it was 0.00905 µM (active).

On to `Nn1cnnc1`, for which the compound was classed as inactive. For the compound `CCCN(CCC)N=O`, the call was inactive. Same read-out and setting: in the case of `NS(=O)(=O)C(F)(F)C(F)(F)C(F)(F)C(F)(F)C(F)(F)C(F)(F)C(F)(F)C(F)(F)F` it was “inactive”; in that of `N#Cc1ccc(N(CC(N)=O)CC(F)(F)F)cc1C(F)(F)F`, “inactive”; in that of `C=CC(=O)NCNC(=O)C=C`, “inactive”.

Take `Cc1ccccc1[N+](=O)[O-]`: the result was inactive. For `Cc1ccc(O)c(C)c1`, the call was inactive.

For the compound `CCSC(=O)N(CC)C1CCCCC1`, the call was inactive. As to `Oc1ccc(C(c2ccc(O)cc2)(C(F)(F)F)C(F)(F)F)cc1`, the result was inactive. `O=C(NC(=O)c1cc(F)c(F)cc1Cl)Nc1cc(F)ccc1N1CCC(C(=O)O)CC1`: the outcome was inactive. Same read-out and setting: the value for `c1ccc(-c2ccccc2)cc1` was “inactive”. As to `O=S(=O)(O)C(F)(F)C(F)(F)C(F)(F)C(F)(F)C(F)(F)C(F)(F)F`, the AC50 was 35.2 µM (active).

Consider `CCCCCCCCCC[N+](C)(C)CCCCCCCCCC`, for which the AC50 was 82.5 µM (active). `CC1=C2C[C@H]3[C@@H](CC=C4C[C@@H](O)CC[C@@]43C)[C@@H]2CC[C@]12O[C@@H]1C[C@H](C)CN[C@H]1[C@H]2C`: the compound was called inactive. On to `COS(=O)(=O)OC`, for which the call was inactive. `Cc1ccccc1CO[C@@H]1C[C@@]2(C(C)C)CC[C@]1(C)O2`: the AC50 was 50 µM (active). `CCOP(=S)(OCC)SCSC(C)(C)C`: the half-maximal activity concentration (AC50) is 18 µM (active).

As to `CCC(C)(CC)c1cc(NC(=O)c2c(OC)cccc2OC)on1`, the outcome was inactive. For `Oc1ccc(Cl)cc1Cl`, the result was inactive.

These data come from PubChem BioAssay (EPA / NIEHS).
